The full list was thinned out, with hits kept by preference.
Lassa entry inh – blocks Lassa virus binding to or entry into cells. Lassa virus pseudotype entry inhibition, cell reporter. Potency, µM (top dose mostly 37.9 µM), inactives show at the highest dose activity change, negative = inhibition, actives largely listed as inhibitors. 300,000 tested, 1.2% active. AID 540256; calls by dose curve; tested in HEK293 cells; further: potency means the concentration at half of the fitted maximal effect; on the % scale 0 is the no-effect control and ±100 the full control effect; nearly all actives have a fitted effect of over 50% in size
Vaccinia mCherry – vaccinia inhibition (mCherry reporter) | 310,000 tested, 0.63% active | Potency, µM (highest dose often 36.5 µM), without a hit: top-dose activity change, negative = inhibition, most hits filed as inhibitors | AID 720579 | Vaccinia virus mCherry reporter infection, fluorescence; calls by dose curve; tested in A549 cells; further: potency means the concentration at half of the fitted maximal effect; on the % scale 0 is the no-effect control and ±100 the full control effect; nearly all actives have a fitted effect of over 35% in size
Shiga toxin inh – blocks Shiga toxin action in Vero cells. 290,000 tested, 9.2% active. Vero cells, Shiga toxin protein synthesis inhibition reporter. inhibition, % at 38.7 µM; in the data active means inhibition mostly above about 28%, no sharp cut-off; inactive means mostly below about 43%; further: 0% is about no effect
VACV Venus inh – vaccinia inhibition (Venus reporter); 330,000 tested, 0.46% active; AID 720580; Potency, µM (doses to about 36.5 µM), without a hit: top-dose activity change, negative = inhibition, most hits filed as inhibitors; Vaccinia virus Venus reporter expression, fluorescence; calls by dose curve; tested in A549 cells; further: potency means the concentration at half of the fitted maximal effect; on the % scale 0 is the no-effect control and ±100 the full control effect; nearly all actives have a fitted effect of over 30% in size
Cycloheximide cs – counter-screen hit for Shiga toxin inhibitors, cycloheximide. cell reporter, cycloheximide protein synthesis inhibition counterscreen. max response, %. 300,000 tested, 12% active. AID 2314; in the data active means max response mostly above about 13%, no sharp cut-off; inactive means mostly below about 14%; further: read at 38.3 µM for the half of the compounds with a filed dose; 0% is about no effect
Marburg entry inh – inhibitors of Marburg virus binding or cell entry | Marburg virus pseudotyped entry inhibition, cell reporter | 300,000 tested, 1.8% active | Potency, µM (titrated, usually from 37.8 µM), without a hit: top-dose activity change, negative = inhibition, actives largely listed as inhibitors; calls by dose curve; tested in HEK293 cells; further: potency means the concentration at half of the fitted maximal effect; on the % scale 0 is the no-effect control and ±100 the full control effect
* marks the source's active call; other numbers are inactive results; i = inactive; ? = inconclusive; / = no result given; + = active, no number; [ ] = another dose, or the depositor's remark.

SMILES	Lassa entry inh	Vaccinia mCherry	Shiga toxin inh	VACV Venus inh	Cycloheximide cs	Marburg entry inh
COc1ccc(/C=N/N2C(=N)SCC2=O)cc1	?	i	29	?	14*	?
COc1cc(-c2noc(-c3nnn(-c4ccc(Cl)cc4)c3C)n2)cc(OC)c1OC	24%[46.1 µM]	-3%	/	-4%	/	/
Cc1ccc(C(=O)N/N=C/c2ccc([N+](=O)[O-])s2)cc1	?	-12%[1.46 µM]	-23	?	-3	11µM*
CN1CCN(c2ccc(C(=O)c3ccc(F)cc3)cc2)CC1	-14%	-13%	111*	-5%	15	?
COc1ccc(-c2cn3c(C)c(C(=O)Nc4cccc(C)n4)sc3n2)cc1	?	-18%	-2	-6%	12*	?
COc1ccc(N2C(=O)CSC23C(=O)N(Cc2ccc(C)cc2)c2ccccc23)cc1Cl (stereo not drawn)	?	-16%	/	-3%	/	/
NC(=O)c1c(NC(=S)Nc2ccc(F)cc2)sc2c1CCCC2	-20%	-14%	40	-8%	18*	7%[46.1 µM]
CCOc1ccc(NC(=O)N(Cc2cn(CC)c3ccccc23)C2CCCCCC2)cc1	?	?	72*	-24%	33*	?
Cc1csc(NC(=O)c2ccc(Cl)cc2[N+](=O)[O-])n1	-19%	?	128*	?	46*	?
Cc1cc(C)cc(NC(=O)Cc2c(C(=O)O)c(C)cn2C)c1	-17%[46.1 µM]	-4%	/	-7%	/	/
CCc1cccc(C)c1Nc1c(-c2ccc(N(C)C)cc2)nc2cnccn12	?	-23%	/	-10%	/	?
CC(OC(=O)c1cc[n+]([O-])cc1)C(=O)NCc1ccccc1 (stereo not drawn)	2%	i	/	-16%	/	?
Cc1ccc(/C=N/NC(=O)c2cccc(S(=O)(=O)Nc3ccccc3Cl)c2)s1	2%	-3%	5	-14%	5	-26%
CC(C)Cn1cc(F)c(=O)n(CC(C)C)c1=O	5%	-10%	18	4%	-2	0%[46.1 µM]
CCc1ccc(C(=O)NCc2cnn(C)c2)s1	?	i	37*	-12%	24	8%[46.1 µM]
CCOc1ccccc1NC1c2ccccc2C(=O)N1c1ccc(C)cn1 (stereo not drawn)	/	?	-3	-5%	7	/
Cc1cccc(N=Nc2c(C)[nH]n(C(N)=S)c2=O)c1C	/	/	13	/	19	/
CCc1cccc(-n2c(=O)c3cccnc3n2CC(=O)Nc2ccccc2C(=O)OC)c1	19%[46.1 µM]	-8%[7.34 µM]	/	-3%[7.34 µM]	/	/
O=C(NNC1=NCCCCC1)Nc1cccc(Cl)c1	?	-23%	45	-2%	12*	?
O=C(Nc1ccc(F)cc1)c1ccc2ncsc2c1	/	/	91*	/	59*	/
CC(C)c1nc(CNC(=O)c2cc(COc3c(F)cccc3F)on2)cs1	0%	i	-3	-6%	1	-24%[46.1 µM]
CCC(O)c1cc2c(cc1NC(=O)c1cccs1)OCCO2 (stereo not drawn)	-23%	/	-8	-29%	2	?
O=C(NCc1ccc2c(c1)CCN2C(=O)c1ccncc1)c1ccc(Cl)cc1	?	-11%	/	-3%	/	/
c1cc2c3c(cccc3c1)NC1(CCCC1)N2	8%	-13%	/	-19%	/	-22%
CCCC(=O)Nc1ccc(NC(=O)c2cccc(OC)c2)nc1	-4%	-11%	119*	?	33*	-1%[46.1 µM]
SMILES	Lassa entry inh	Vaccinia mCherry	Shiga toxin inh	VACV Venus inh	Cycloheximide cs	Marburg entry inh
CCC(C)/C(C)=N/NC(=O)c1ccc(CSc2nc3ccccc3s2)cc1 (stereo not drawn)	?	-26%	34	-25%	20*	-10%
COc1ccccc1CNC(=O)c1cnn(-c2nccc(-c3cccs3)n2)c1C	/	-9%	/	-13%	/	/
O=C1c2ccc3c4c(ccc(c24)C(=O)N1c1cccc(O)c1)C(=O)N(c1cccc(O)c1)C3=O	/	/	3	/	-4	-1%
Cc1ccc2c(c1)COc1c3ccc(C(=O)N4CCOCC4)cc3nn1-2	/	-17%	96*	?	55*	/
C=CC(=O)Nc1sc2c(c1C(N)=O)CCCC2	/	?	/	-26%	/	/
CCN(Cc1ccccc1)C(=O)Cn1c(=O)n(-c2ccc(Cl)c(Cl)c2)c(=O)c2c(C)c(C(=O)N(C)C)sc21	27%[46.1 µM]	-8%	/	-4%	/	/
